Experimental data: PubChem BioAssay
For some of these results: Results with a measured potency or affinity are listed apart. Calls of active or inactive are those of the source.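 How the source made its calls, unless noted: active means compound raising the membrane signal above positive-control mean plus 3 SD in both repeats, and a primary screen hit; inactive means the rest.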

Experiments:
[1] = test system: TRPC4 beta (transient receptor potential cation channel C4), mouse; test: activators of mouse TRPC4 channel, confirmation, cell-based, Fluo4 calcium, HEK293 TRPC4beta/mu-opioid, duplicates, 10 µM (AID 2426;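 active means fluorescence ratio normalized to control raised more than 50% in primary screen plus both repeat runs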;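 further: percent rise of integrated ratio over buffer wells lacking compound which define 0%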); details: Fluo4 calcium fluorescence, at 10 µM; hits give high values
[2] = test system: transient receptor potential cation channel C4 beta (TRPC4), mouse; test: activators of mouse TRPC4 channel, confirmation, cell-based, second round, Fluo4, HEK293 TRPC4beta/mu-opioid, 1 µM (AID 2461;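 active means primary screen active and over 50% activation in each of two duplicate runs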;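 on activation: 0% = wells without test compound as baseline of integrated fluorescence ratio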); details: Fluo4 calcium fluorescence, at 1 µM; hits give high values
[3] = test system: TRPC4 (transient receptor potential cation channel C4 beta), mouse; test: positive allosteric modulators of mouse TRPC4, confirmation, cell-based, second round, Fluo-4, HEK293 TRPC4beta/mu-opioid, 1 µM (AID 2554;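 active means primary screen hit whose fluorescence ratio, in both repeats, exceeds the weak agonist control mean by 3 SD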); details: DAMGO EC20, Fluo-4 calcium flux, at 1 µM; hits give high values
[4] = test system: TRPC4 beta (transient receptor potential cation channel C4), mouse; test: positive allosteric modulators of mouse TRPC4, confirmation, cell-based, Fluo-4, HEK293 TRPC4beta/mu-opioid (AID 2555;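 active means primary screen hit whose calcium fluorescence ratio, in both repeats, exceeds the weak agonist control mean by 3 SD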); details: DAMGO EC20, Fluo-4 calcium flux, at 10 µM; hits give high values
[5] = molecular target: Short transient receptor potential channel 4 (Mus musculus) (UniProt Q9QUQ5); test: inhibitors of mouse TRPC4 channel, confirmation, cell-based, Fluo4, HEK293 TRPC4beta/mu-opioid (AID 2636;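 active means calcium signal cut by more than 3 SD below the full-agonist control yet still positive, in both repeats and the earlier primary screen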); details: DAMGO, Fluo4 calcium flux, at 10 µM; hits give high values
Short transient receptor potential channel 4 (Mus musculus), sequence (Q9QUQ5 whole entry, looked up): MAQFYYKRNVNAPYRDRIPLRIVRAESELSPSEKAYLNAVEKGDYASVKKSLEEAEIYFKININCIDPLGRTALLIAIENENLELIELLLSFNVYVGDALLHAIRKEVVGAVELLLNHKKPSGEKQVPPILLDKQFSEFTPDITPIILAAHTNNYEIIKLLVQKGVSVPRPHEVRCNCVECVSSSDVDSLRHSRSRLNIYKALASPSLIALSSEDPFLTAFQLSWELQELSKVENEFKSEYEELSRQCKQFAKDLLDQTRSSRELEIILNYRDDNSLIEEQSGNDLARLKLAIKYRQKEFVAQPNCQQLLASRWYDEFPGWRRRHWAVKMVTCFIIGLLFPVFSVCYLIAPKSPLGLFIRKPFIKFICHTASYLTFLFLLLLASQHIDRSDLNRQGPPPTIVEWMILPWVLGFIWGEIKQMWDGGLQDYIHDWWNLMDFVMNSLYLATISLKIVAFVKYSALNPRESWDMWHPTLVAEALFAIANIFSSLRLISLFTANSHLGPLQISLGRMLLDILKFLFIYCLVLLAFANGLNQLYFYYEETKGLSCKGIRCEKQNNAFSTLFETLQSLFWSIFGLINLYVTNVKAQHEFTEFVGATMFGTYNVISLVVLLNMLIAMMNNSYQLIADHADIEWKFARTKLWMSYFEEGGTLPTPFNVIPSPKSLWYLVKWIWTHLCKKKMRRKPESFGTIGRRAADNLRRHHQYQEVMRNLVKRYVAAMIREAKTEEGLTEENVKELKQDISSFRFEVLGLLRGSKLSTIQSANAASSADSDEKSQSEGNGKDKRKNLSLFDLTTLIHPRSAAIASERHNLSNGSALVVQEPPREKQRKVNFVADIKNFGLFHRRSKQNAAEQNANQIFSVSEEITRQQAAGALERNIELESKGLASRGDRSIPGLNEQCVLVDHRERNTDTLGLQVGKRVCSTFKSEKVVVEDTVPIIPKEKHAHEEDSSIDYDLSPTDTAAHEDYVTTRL

[6] = molecular target: Short transient receptor potential channel 4 (Mus musculus) (UniProt Q9QUQ5); test: inhibitors of mouse TRPC4 channel, confirmation, cell-based, second round, Fluo4, HEK293 TRPC4beta/mu-opioid, 1 µM (AID 2637;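 active means calcium signal ratio cut to more than 3 SD under the fully stimulated control mean yet still positive, in both repeats and the primary screen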); details: Fluo4 calcium flux, DAMGO, at 1 µM; hits give high values
[7] = molecular target: Short transient receptor potential channel 4 (Mus musculus) (UniProt Q9QUQ5); test: TRPC4 positive allosteric modulators, dose response, cell-based, HEK293 TRPC4/mu-opioid, Fluo-4 calcium, EC20 DAMGO (AID 434941;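 active means earlier screen potentiator hit that boosts the TRPC4 ion channel at some dose, with a dose response; inactive means no potentiation, no dose response, or not a prior hit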;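 further: calcium entry triggered by an EC20 dose of DAMGO at the co-expressed mu-opioid receptor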)
[8] = molecular target: Short transient receptor potential channel 4 (Mus musculus) (UniProt Q9QUQ5); test: mouse TRPC4 channel inhibitors, dose response, cell-based, HEK293 TRPC4/mu-opioid, Fluo-4 calcium (AID 434942;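 active means primary screen inhibitor hit that blocks the TRPC4 channel at some tested dose, yielding a dose curve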)
[9] = molecular target: Short transient receptor potential channel 6 (Mus musculus) (UniProt Q61143); test: inhibition of mouse TRPC6 channel, confirmation, selectivity assay for TRPC4 inhibitor project, cell-based, HEK293, membrane potential dye, duplicate (AID 434948;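 active means active in primary screen and both duplicates, each dropping signal beyond three positive-control SD with fluorescence still positive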); details: HEK293 TRPC6, membrane potential dye fluorescence, at 10 µM, stimulated with maximal-effect acetylcholine; hits give high values
Short transient receptor potential channel 6 (Mus musculus), sequence (Q61143 whole entry, looked up): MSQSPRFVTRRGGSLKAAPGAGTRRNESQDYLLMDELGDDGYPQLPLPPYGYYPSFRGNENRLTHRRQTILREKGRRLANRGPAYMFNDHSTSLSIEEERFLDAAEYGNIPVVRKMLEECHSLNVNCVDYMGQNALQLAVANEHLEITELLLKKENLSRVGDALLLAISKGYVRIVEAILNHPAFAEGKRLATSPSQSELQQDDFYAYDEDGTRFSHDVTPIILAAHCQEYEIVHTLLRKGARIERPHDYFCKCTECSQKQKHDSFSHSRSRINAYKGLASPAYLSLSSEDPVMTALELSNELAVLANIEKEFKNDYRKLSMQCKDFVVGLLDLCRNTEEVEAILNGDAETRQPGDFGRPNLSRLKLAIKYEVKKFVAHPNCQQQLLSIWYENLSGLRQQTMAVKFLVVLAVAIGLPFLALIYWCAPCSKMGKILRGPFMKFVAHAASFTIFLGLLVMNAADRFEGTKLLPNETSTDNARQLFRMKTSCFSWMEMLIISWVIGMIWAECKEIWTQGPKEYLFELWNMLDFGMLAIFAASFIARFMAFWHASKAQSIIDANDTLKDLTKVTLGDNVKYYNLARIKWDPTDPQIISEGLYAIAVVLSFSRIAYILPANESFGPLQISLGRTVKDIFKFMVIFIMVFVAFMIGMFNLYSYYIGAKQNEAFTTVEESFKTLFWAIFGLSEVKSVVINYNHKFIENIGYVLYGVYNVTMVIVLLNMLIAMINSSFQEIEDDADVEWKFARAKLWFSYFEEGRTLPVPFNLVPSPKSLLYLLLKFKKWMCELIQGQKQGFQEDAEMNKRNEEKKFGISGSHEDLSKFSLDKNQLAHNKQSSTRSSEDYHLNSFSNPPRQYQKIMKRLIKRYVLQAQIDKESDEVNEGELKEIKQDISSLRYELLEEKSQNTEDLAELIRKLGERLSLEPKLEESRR

[10] = molecular target: Short transient receptor potential channel 6 (Mus musculus) (UniProt Q61143); test: activation of mouse TRPC6 channel, confirmation, selectivity assay for TRPC4 activator project, cell-based, HEK293, membrane potential dye, duplicate (AID 434950;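 active means membrane potential signal rise above negative control mean plus 3 SD in both duplicates, also active in the earlier TRPC4 screen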;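 on activation: 0% = buffer only wells and 100% = acetylcholine maximal-effect wells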); details: HEK293 TRPC6, membrane potential fluorescence, at 10 µM; hits give high values
[11] = molecular target: Short transient receptor potential channel 6 (Mus musculus) (UniProt Q61143); test: TRPC6 potentiation by TRPC4 potentiator hits, confirmation, selectivity assay for TRPC4 potentiator project, HEK293 cells, membrane potential dye, duplicate (AID 434952); details: HEK293 TRPC6, membrane potential dye fluorescence, at 10 µM, maximal acetylcholine added after compound; hits give high values
[12] = molecular target: Short transient receptor potential channel 4 (Mus musculus) (UniProt Q9QUQ5); test: calcium flux activators in TRPC4/5HT1a cells, counter-screen for TRPC4 activator project, cell-based, second counter screen, HEK293 TRPC4/5HT1a, Fluo-4 (AID 434977;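 active means calcium signal rise above buffer-control mean plus 5 SD in both duplicates, and also a hit in the primary screen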;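 further: plate controls were assay buffer for no effect and maximal serotonin response for full effect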); details: Fluo-4 calcium flux, at 10 µM; hits give high values
[13] = calcium flux inhibitors in TRPC4/5HT1a cells, confirmation, counter-screen for TRPC4 inhibitor project, cell-based, second counter screen, HEK293 TRPC4/5HT1a, Fluo-4 (AID 434978;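 active means primary screen active whose calcium signal fell more than 3 SD beyond the full-serotonin control mean in both duplicate plates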;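 further: serotonin given first at submaximal then at maximal dose after compound preincubation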); details: Fluo-4 calcium flux, at 10 µM, serotonin added to trigger calcium flux; hits give high values
[14] = test system: TRPC4 (mouse), co-expressed with 5HT1a in HEK293; test: calcium flux potentiators in TRPC4/5HT1a cells, confirmation, counter-screen for TRPC4 potentiator project, cell-based, second counter screen, HEK293 TRPC4/5HT1a, Fluo-4 (AID 434979;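 active means signal rise over 3 SD above mean of control wells given weak agonist, in both repeats and first screen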); details: Fluo-4 calcium flux, at 10 µM, serotonin added at its EC20 dose; hits give high values
[15] = calcium flux activation in mu-opioid HEK293 cells, confirmation, counter-screen for TRPC4 activator project, cell-based, HEK293 mu-opioid receptor line (AID 449723;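 active means hit in primary screen, with calcium signal over 5 SD above buffer well mean in both duplicates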;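 further: counter screen cells carry the mu-opioid receptor alone and lack TRPC4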); details: Fluo-4 calcium fluorescence, at 10 µM; hits give high values
[16] = calcium flux enhancement in mu-opioid HEK293 cells, confirmation, counter-screen for TRPC4 allosteric potentiator project, cell-based, HEK293 mu-opioid receptor line (AID 449724;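 active means calcium signal rise more than 3 SD above the low-dose agonist control mean, in both duplicate plates and the primary screen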); details: Fluo-4 calcium flux, at 10 µM, compound added before EC20 DAMGO stimulus; hits give high values
[17] = thallium flux activation in parental CHO cells, counter-screen for KCNQ1 potentiator project (AID 493006;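 active means duplicate-averaged activation above buffer control mean plus 5 SD of those controls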;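 on activation: fluorescence ratio of max minus min over baseline after K+ and Tl+ depolarization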); details: parental CHO-K1 cells, FluxOR thallium flux, at 10 µM; hits give high values
[18] = molecular target: Potassium voltage-gated channel subfamily KQT member 1 (Homo sapiens) (UniProt P51787); test: KCNQ1 potassium channel potentiators, confirmation, FluxOR thallium flux, CHO cells, duplicates (AID 493007;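 active means potentiation averaged over duplicate wells exceeding buffer-only control mean by more than 3 SD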;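 on outcome: cells depolarized by a potassium plus thallium sulfate stimulus after compound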;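 on potentiation: 0% = buffer-only wells and 100% = R-L3 activator control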); details: KCNQ1 cell line, FluxOR thallium flux fluorescence, at 10 µM; hits give high values, % of reference activator effect, buffer zero
Potassium voltage-gated channel subfamily KQT member 1 (Homo sapiens), sequence (P51787 whole entry, looked up): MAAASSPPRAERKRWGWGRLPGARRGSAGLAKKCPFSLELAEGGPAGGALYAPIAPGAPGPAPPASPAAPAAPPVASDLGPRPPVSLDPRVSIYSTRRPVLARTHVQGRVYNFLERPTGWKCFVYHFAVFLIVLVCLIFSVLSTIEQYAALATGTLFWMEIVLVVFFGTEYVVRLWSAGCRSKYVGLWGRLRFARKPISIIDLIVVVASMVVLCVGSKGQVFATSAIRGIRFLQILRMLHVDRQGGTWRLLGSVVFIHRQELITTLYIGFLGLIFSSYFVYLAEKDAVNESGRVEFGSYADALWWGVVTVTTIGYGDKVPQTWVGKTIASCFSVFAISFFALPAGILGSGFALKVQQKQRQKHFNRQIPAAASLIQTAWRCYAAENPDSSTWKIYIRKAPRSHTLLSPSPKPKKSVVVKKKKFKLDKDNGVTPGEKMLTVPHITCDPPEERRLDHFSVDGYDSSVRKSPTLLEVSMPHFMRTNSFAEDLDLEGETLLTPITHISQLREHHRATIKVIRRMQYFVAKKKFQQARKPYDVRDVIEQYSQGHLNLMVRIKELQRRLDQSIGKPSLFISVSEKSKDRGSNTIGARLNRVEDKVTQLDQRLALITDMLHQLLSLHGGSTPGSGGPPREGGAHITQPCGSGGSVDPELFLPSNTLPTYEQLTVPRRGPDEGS

[19] = molecular target: Potassium voltage-gated channel subfamily KQT member 2 (Rattus norvegicus) (UniProt O88943); test: rat KCNQ2 channel potentiation, selectivity assay for KCNQ1 potentiator project, KCNQ2-CHO-K1 cells (AID 493009;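 active means mean duplicate potentiation above the buffer control mean plus 5 SD of buffer wells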;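 further: assay conditions were tuned for KCNQ1 rather than KCNQ2 modulators; signal is max minus min fluorescence divided by baseline after thallium stimulus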); details: FluxOR thallium flux fluorescence, at 10 µM; hits give high values, scaled: buffer 0, activator control 100
Potassium voltage-gated channel subfamily KQT member 2 (Rattus norvegicus), sequence (O88943 whole entry, looked up): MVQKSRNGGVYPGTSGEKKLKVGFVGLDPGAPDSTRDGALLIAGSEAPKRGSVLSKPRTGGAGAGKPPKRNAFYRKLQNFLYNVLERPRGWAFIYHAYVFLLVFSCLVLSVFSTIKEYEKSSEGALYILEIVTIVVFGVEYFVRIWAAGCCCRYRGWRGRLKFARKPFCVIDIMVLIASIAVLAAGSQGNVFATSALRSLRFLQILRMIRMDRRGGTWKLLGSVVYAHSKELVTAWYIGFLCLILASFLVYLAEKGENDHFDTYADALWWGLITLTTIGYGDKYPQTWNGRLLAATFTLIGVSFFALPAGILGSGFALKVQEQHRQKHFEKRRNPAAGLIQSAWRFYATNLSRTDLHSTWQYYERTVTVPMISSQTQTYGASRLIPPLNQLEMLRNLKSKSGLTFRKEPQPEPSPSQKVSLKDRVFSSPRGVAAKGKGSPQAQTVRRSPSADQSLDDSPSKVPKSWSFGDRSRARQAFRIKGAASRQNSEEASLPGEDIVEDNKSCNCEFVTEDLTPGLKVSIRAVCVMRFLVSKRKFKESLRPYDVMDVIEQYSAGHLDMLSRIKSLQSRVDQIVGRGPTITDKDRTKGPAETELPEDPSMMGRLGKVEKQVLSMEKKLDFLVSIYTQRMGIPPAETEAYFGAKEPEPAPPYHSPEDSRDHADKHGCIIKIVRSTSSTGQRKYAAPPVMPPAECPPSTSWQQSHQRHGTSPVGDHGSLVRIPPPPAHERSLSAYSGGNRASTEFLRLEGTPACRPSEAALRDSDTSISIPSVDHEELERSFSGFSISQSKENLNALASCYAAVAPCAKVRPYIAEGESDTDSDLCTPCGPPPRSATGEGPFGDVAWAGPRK

[20] = molecular target: Potassium voltage-gated channel subfamily KQT member 1 (Homo sapiens) (UniProt P51787); test: KCNQ1 channel current potentiators, confirmation, orthogonal assay for KCNQ1 potentiator project, IonWorks patch clamp, KCNQ1-CHO cells (AID 493184;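 active means current rise at least 3 SD above the untreated control mean in each of two repeat wells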); details: automated patch clamp current, at 10 µM; hits give high values

With `CCN1CCN(c2ccc(S(=O)(=O)N3CCOCC3)cc2NC(=O)C(C)Oc2cccc(Cl)c2)CC1` (configuration not stated) the activation [1] was 83% (active), the outcome [2] was “inactive” and the outcome [3] was “inactive”. For the same compound, the outcome [4] was “inactive”, the outcome [5] was “inactive” and the outcome [6] was “inactive”. The outcome [7] was “inactive”, the outcome [8] was “inactive” and the outcome [9] was “inactive”. For the same compound, the activation [10] was 38% (active), the outcome [11] was “inactive” and the activation [12] was 11.3% (active). The outcome [13] was “inactive”, the outcome [14] was “inactive” and the outcome [15] was “inactive”. The outcome [16] was “inactive”.
For `Cc1cccc(C(=O)NNC(=S)NC(=O)c2cccs2)c1`, the activation [1] was 158% (active), the outcome [2] was “inactive” and the outcome [3] was “inactive”. The outcome [4] was “inactive”, the outcome [5] was “inactive” and the outcome [6] was “inactive”. The outcome [7] was “inactive”, the outcome [8] was “inactive” and the outcome [9] was “inactive”. The outcome [10] was “inactive”, the outcome [11] was “inactive” and the activation [12] was 124% (active). The outcome [13] was “inactive”, the outcome [14] was “inactive” and the activation [15] was 36.4% (active). For the same compound, the outcome [16] was “inactive”, the activation [17] was 142% (active) and the potentiation [18] was 91% (active). For the same compound, the potentiation [19] was 226% (active) and the outcome [20] was “inactive”.
For `O=c1c2cc(Br)ccc2nc(-c2ccc(Cl)cc2)n1O`, the activation [1] was 268% (active), the outcome [2] was “inactive” and the outcome [3] was “inactive”. For the same compound, the outcome [4] was “inactive”, the outcome [5] was “inactive” and the outcome [6] was “inactive”. For the same compound, the outcome [7] was “inactive”, the outcome [8] was “inactive” and the outcome [9] was “inactive”. The outcome [10] was “inactive”, the outcome [11] was “inactive” and the activation [12] was 102% (active). For the same compound, the outcome [13] was “inactive”, the outcome [14] was “inactive” and the activation [15] was 31.7% (active). For the same compound, the outcome [16] was “inactive”, the activation [17] was 654% (active) and the potentiation [18] was 354% (active). For the same compound, the potentiation [19] was 708% (active) and the outcome [20] was “inactive”.
For `OCCN1CCN(Cc2cc(Br)cc(Br)c2O)CC1`, the activation [1] was 199% (active), the activation [2] was 170% (active) and the outcome [3] was “inactive”. For the same compound, the outcome [4] was “inactive”, the outcome [5] was “inactive” and the outcome [6] was “inactive”. The outcome [7] was “inactive”, the outcome [8] was “inactive” and the outcome [9] was “inactive”. For the same compound, the activation [10] was 32% (active), the outcome [11] was “inactive” and the activation [12] was 85.4% (active). For the same compound, the outcome [13] was “inactive”, the outcome [14] was “inactive” and the outcome [15] was “inactive”. For the same compound, the outcome [16] was “inactive”, the outcome [17] was “inactive” and the outcome [18] was “inactive”. The outcome [19] was “inactive” and the outcome [20] was “inactive”.
In the case of `O=c1c2cc(Br)ccc2nc(-c2cccc(C(F)(F)F)c2)n1O`, the activation [1] was 449% (active), the outcome [2] was “inactive” and the outcome [3] was “inactive”. The outcome [4] was “inactive”, the outcome [5] was “inactive” and the outcome [6] was “inactive”. For the same compound, the outcome [7] was “inactive”, the outcome [8] was “inactive” and the outcome [9] was “inactive”. For the same compound, the outcome [10] was “inactive”, the outcome [11] was “inactive” and the activation [12] was 111% (active). For the same compound, the outcome [13] was “inactive”, the outcome [14] was “inactive” and the activation [15] was 60.8% (active). For the same compound, the outcome [16] was “inactive”, the activation [17] was 808% (active) and the potentiation [18] was 372% (active). For the same compound, the potentiation [19] was 766% (active) and the outcome [20] was “inactive”.
In the case of `COc1ccc(C(=O)NC(=S)NNC(=O)c2c(-c3ccccc3)noc2C)cc1`, the activation [1] was 100% (active), the outcome [2] was “inactive” and the outcome [3] was “inactive”. The outcome [4] was “inactive”, the outcome [5] was “inactive” and the outcome [6] was “inactive”. For the same compound, the outcome [7] was “inactive”, the outcome [8] was “inactive” and the outcome [9] was “inactive”. The activation [10] was 28.5% (active), the outcome [11] was “inactive” and the activation [12] was 105% (active). For the same compound, the outcome [13] was “inactive”, the outcome [14] was “inactive” and the activation [15] was 28.5% (active). The outcome [16] was “inactive”.
